These molecules were tested on Plasmodium falciparum (assay: GSK_TCMDC: Inhibition of Plasmodium falciparum Dd2 in whole red blood cells, using parasite LDH activity as an index of growth. Test compounds present at 2uM).
Format: functional
Work on `Cc1cc(O)c(-c2ccc(OCc3ccc(Cl)cc3)cc2)c(C)n1` yielded an Inhibition of 76%. Molecule `CC(C)Cn1ccc2c3c(N)nc(N)nc3ccc21` has an Inhibition of 96%. `CCN(CC)c1ccc2nc(N)nc(N)c2c1.Cl` showed an Inhibition of 0%. Molecule `Cc1nc(C)c(-c2ccc(Oc3ccc(OC(F)(F)F)cc3)cc2)c(OC(=O)c2ccccc2)c1Cl` has an Inhibition of 97%. Work on `Cl.c1ccc2c(NCCOCCNc3c4ccccc4nc4ccccc34)c3ccccc3nc2c1` yielded an Inhibition of 0%. Molecule `CC1CCNc2ccc(Cc3cnc(N)nc3N)cc21.Cl` (centres undefined) has an Inhibition of 0%. Work on `CC1CCN(Cc2c(O)ccc3c(CN4CCC(C)CC4)c(O)ccc23)CC1.Cl` yielded an Inhibition of 86%. In the case of `COc1ccccc1-c1nc2c(ccc3nc(N)nc(N)c32)[nH]1`, the Inhibition is reported as 93%. `CN(C)S(=O)(=O)n1ccc2c3c(N)nc(N)nc3ccc21` gave an Inhibition of 0%. For `Cc1nc(C)c(-c2ccc(-c3ccc(F)cc3)cc2)c(O)c1Cl`, the Inhibition was 96%. Molecule `Nc1nc(N)c2c(Oc3cccc(Cl)c3)cccc2n1` has an Inhibition of 7%. `Cc1nc(C)c(-c2ccc(Cl)cc2)c(O)c1I` showed an Inhibition of 96%. `COc1ccc(OC)c(CC2c3ccc(Br)c(O)c3CCN2C)c1.Cl` (centres undefined) showed an Inhibition of 97%. `Cc1[nH]c(C)c(-c2ccc(Oc3ccc(C(F)(F)F)cc3)cc2)c(=O)c1Br` showed an Inhibition of 97%. `CCOc1cc(Cc2cnc(N)nc2N)ccc1OC.Cl` gave an Inhibition of 0%. For `CC/N=C(/NCCCCCCN/C(=N/CC)NCc1ccccc1)NCc1ccccc1.I`, the Inhibition was 95%. In the case of `CC(C)(C)c1ccc(-c2nc3c(ccc4nc(N)nc(N)c43)[nH]2)cc1.Cl`, the Inhibition is reported as 100%. `CCN(CC)CCNc1cc(C)nc(NC(=N)Nc2ccc(Cl)cc2)n1.Cl` showed an Inhibition of 0%. In the case of `COc1cc(Cc2cnc(N)nc2N)cc(OCCCS(=O)(=O)O)c1OC`, the Inhibition is reported as 0%. `CC(=NNC(S)=NCCc1ccccn1)c1ccccn1` gave an Inhibition of 95%. `Cc1[nH]c(C)c(-c2ccc(Oc3ccccc3)cc2)c(=O)c1Br` was tested, and the Inhibition was 97%. With `Cc1nc(C)c(-c2ccc(Oc3ccc(OC(F)(F)F)cc3)cc2)c(OC(=O)c2ccc(CN(C)C)cc2)c1Cl` the Inhibition was 98%. `O=C(NCCCCN1CCN(c2nsc3ccccc23)CC1)c1ccccc1C(=O)NCCCCN1CCN(c2nsc3ccccc23)CC1` was tested, and the Inhibition was 22%. In the case of `CCCCCCn1ccc2c3c(N)nc(N)nc3ccc21`, the Inhibition is reported as 91%.
